# Bioassay records as filed in PubChem BioAssay.
# Rows were chosen to be rich in hits. Some 27% of all compounds tested hit in one or more screens of this group.
# CYP2C9 act: CYP2C9 (human) activation. P11712. recombinant CYP2C9, luciferin-H conversion, luminescence; hits give high values; factor 1 = untreated enzyme, 0 = blocked. activation factor at 5 µM. hit rate 1.4% among 96,000;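 active means activation factor of 2 or more for CYP2C9 at a 5 µM dose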
# Target sequence (P11712 whole entry, looked up): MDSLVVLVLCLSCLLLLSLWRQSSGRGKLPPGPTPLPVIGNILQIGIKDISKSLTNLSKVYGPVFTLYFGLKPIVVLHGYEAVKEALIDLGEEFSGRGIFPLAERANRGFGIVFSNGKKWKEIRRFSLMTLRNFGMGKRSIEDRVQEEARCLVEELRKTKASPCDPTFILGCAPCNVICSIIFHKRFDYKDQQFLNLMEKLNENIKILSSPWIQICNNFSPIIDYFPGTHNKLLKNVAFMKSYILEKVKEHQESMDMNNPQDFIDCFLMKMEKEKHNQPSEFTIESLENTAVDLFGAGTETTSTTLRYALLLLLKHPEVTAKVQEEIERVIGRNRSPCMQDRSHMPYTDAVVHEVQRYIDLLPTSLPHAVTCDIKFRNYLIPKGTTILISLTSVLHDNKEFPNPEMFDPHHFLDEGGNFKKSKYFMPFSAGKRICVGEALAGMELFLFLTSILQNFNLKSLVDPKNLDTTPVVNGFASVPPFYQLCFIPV
# CYP2C9 inhib: inhibitors of human CYP2C9; P11712; inhibition, % at 5 µM; CYP2C9 Supersomes, luciferin-H conversion, luminescence; AID 777; hit rate 20% among 96,000;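 active means blocking of liver enzyme CYP2C9 beyond about 50% at 5 µM, limit read from the data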
# CYP2C19 inhib: inhibitors of human CYP2C19 | P33261 | CYP2C19 Supersomes, luciferin-H EGE luminescence, 30 min | inhibition, % at 5 µM | hit rate 21% among 96,000 | AID 778;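 active means CYP2C19 inhibition above a set limit at 5 µM in the primary screen, cut at about 50% in these data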
# CYP2C19 act: increases human CYP2C19 enzyme activity. 96,000 tested, under 10 active. AID 1025. P33261. activation factor at 5 µM. recombinant CYP2C19, luciferin-H EGE luminescence; hits give high values; 0 = fully inhibited enzyme, 1 = untreated enzyme;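 active means activation factor of at least 2 at 5 µM in the primary screen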
# EphB4 antag: blocks human EphB4 binding to ephrin-B2; EphB4 LBD / TNYL-RAW-Alexa532 peptide, fluorescence polarization; inhibition, % at 7 µM; hit rate 0.15% among 97,000;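 active means inhibition above the screen-wide mean inhibition plus 3 SD, cut at about 15% in these data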
# Numbers stand for hits; - = inactive; . = no result shown.
SMILES,CYP2C9 act,CYP2C9 inhib,CYP2C19 inhib,CYP2C19 act,EphB4 antag
COc1ccc(C2C(C(=O)c3sc(C)nc3C)=C(O)C(=O)N2CCN(C)C)cc1OC (stereo not drawn),-,-,-,-,-
CC1(C)N=C(SCC(=O)Nc2ccc(Cl)cc2Cl)C(c2ccccc2)=N1,-,62.3,54.8,-,-
O=C(Nc1cccc(Cl)c1)Nc1cccc(Cl)c1,.,.,.,.,-
COC(=O)c1nc(C(=O)OC)c(C(=O)OC)nc1C(=O)OC,-,-,-,-,-
Cc1nc(=O)c(-c2ccccc2)c(C)n1-c1ccc(O)cc1,-,-,54,-,-
O=C(NCCSc1ccccc1)c1ccccc1,-,-,84.3,-,-
CCOC(=O)c1[nH]c(=O)[nH]c1CSc1ccccn1,-,-,-,-,-
CCOC(=O)N1N=C(c2ccc(C)cc2)CC1(O)C(F)(F)F (stereo not drawn),-,-,59,-,-
CC1CCN(c2c(NCc3ccc(C(=O)NCC4COc5ccccc5O4)cc3)c(=O)c2=O)CC1 (stereo not drawn),.,.,.,.,-
CCOC(=O)C(C)Sc1nnc(-c2c[nH]c3ccccc23)n1C (stereo not drawn),-,-,-,-,-
Cc1ccc(NC(=O)c2cc(NC(=O)c3ccco3)ccc2N2CCOCC2)cc1Cl,-,69,-,-,-
Cc1cc(C)nc(SCc2nnc(SCC(N)=O)n2Cc2ccco2)n1,-,-,-,-,-
COc1cc(C(=O)Oc2ccccc2N)cc(OC)c1OC,-,67.7,-,-,.
C=CCNS(=O)(=O)c1ccc(OCC(=O)OC)cc1,-,71,70,-,-
O=C(OCc1ccc(Cl)cc1Cl)c1ccncc1,-,-,69.4,-,-
CCc1ccc(S(=O)(=O)NC(CC(=O)O)c2ccccc2)cc1 (stereo not drawn),-,-,-,-,-
Cc1cc(C(=O)CN2C(=O)c3cccc(N)c3C2=O)c(C)n1Cc1cccs1,2.4,-,91.3,-,-
CC(C)(C)c1cn(-c2ccc(Cl)cc2)c(=S)[nH]1,-,-,73,-,-
CCOC(=O)C(C(=O)Nc1ccc(C)cc1)C1CCCCC1 (stereo not drawn),-,56,79,-,-
O=C(COC(=O)c1ccc(Cl)c(S(=O)(=O)N2CCCC2)c1)NC1CCCC1,-,-,65,-,-
CC(C)OC(=O)CSc1nnc(-c2ccc(Cl)cc2Cl)n1N,-,59.1,65.0,-,-
COc1cccc(NC(=O)c2ccncc2)c1,-,-,-,-,-
Clc1ccc2nc(CSc3nnc4ccccn34)cn2c1,-,-,-,-,-
CNc1oc(-c2ccccc2Cl)nc1C#N,-,-,-,-,-
COc1cc2c(cc1OC)-c1cc(NC3CCCCCCC3)nc(=O)n1CC2,-,51,-,-,-
SMILES,CYP2C9 act,CYP2C9 inhib,CYP2C19 inhib,CYP2C19 act,EphB4 antag
COc1ccccc1NC(=O)N1c2ccc(F)cc2CCC1C (stereo not drawn),-,-,-,-,-
O=C(OCn1nnc2ccccc2c1=O)c1ccc2c(=O)n3c(nc2c1)CCC3,-,-,-,-,-
CCOc1ccccc1NC(=O)CSc1nc2cccnc2n1C,-,-,65.7,-,-
CC(C)NC(=O)c1ccc(-c2cccc(C(F)(F)F)c2)o1,-,-,-,-,-
Cc1ccc(C)c(C(=O)Nc2c(C(N)=O)oc3ccccc23)c1,-,-,-,-,-
CC1C/C(=N/NC(=O)c2cccc(F)c2)c2ccc(O)cc2C1 (stereo not drawn),-,-,51.0,-,-
CS(=O)(=O)c1ccc(Cl)c(S(=O)(=O)NCc2ccccc2)c1,-,-,-,-,-
CC(Oc1ccc(Cl)cc1Cl)C(=O)NCCCN1CCOCC1 (stereo not drawn),-,-,58.3,-,-
CN(c1ccc(C(=O)O)cc1)S(=O)(=O)c1ccccc1,-,-,-,-,.
Cc1cc(N)n2ncc(-c3ccccc3)c2n1,-,-,-,-,-
CCOC(=O)N1CCC(N(CCCOC)C(=O)Nc2cccc(OC)c2)CC1,-,-,-,-,-
O=c1cc(N2CCN(c3ccccc3)CC2)[nH]c(=O)n1Cc1ccc(F)cc1,-,-,-,-,-
O=C(Nc1ccc(N2CCN(C(=O)c3ccccc3)CC2)cc1)c1cc2ccccc2o1,-,-,-,-,-
COc1cccc(-n2c(Cc3cc(=O)[nH]c(=O)[nH]3)nnc2SCc2cccnc2)c1,-,-,-,-,-
CCC1Oc2ccccc2N(CC(=O)Nc2ccc(OC)cc2OC)C1=O (stereo not drawn),-,-,-,-,-
CC(=O)Nc1ccc(SCC(=O)N(CCC#N)c2cc(C)cc(C)c2)cc1,-,70,82,-,-
CCOC(=O)c1cnn(-c2cc(C)nc3c(-c4ccccc4)c(C)nn23)c1N,-,-,-,-,-
CCc1nn(C(C)C(=O)NCCc2ccc(OC)c(OC)c2)c(=O)c2cc3occc3n12 (stereo not drawn),-,-,-,-,.
COc1ccc(C(=O)NCc2ccccn2)cc1,.,.,.,.,-
O=C(COc1ccc(S(=O)(=O)N2CCc3ccccc32)cc1Cl)NCc1ccccn1,-,94,94,-,-
COc1ccc(-c2nc3c4ccccc4[nH]c(=O)n3n2)cc1,-,-,-,-,-
Cn1nc(-c2ccc(C(=O)Nc3cccnc3)cc2)c2ccccc2c1=O,-,53.3,58.5,-,-
CCOC(=O)C1=C(C)NC(C)=C(C(=O)OCC)C1c1cc(N)ccc1OC(F)F,-,56.7,-,-,-
COc1ccc(NC(=O)CSc2nccn2-c2ccccc2)c(OC)c1,-,-,95.1,-,.
Cc1scc(C(=O)N2CCN(S(C)(=O)=O)CC2)c1-c1ccccc1,-,-,96.8,-,-
SMILES,CYP2C9 act,CYP2C9 inhib,CYP2C19 inhib,CYP2C19 act,EphB4 antag
c1c2c(cc3sc(N4CCCCC4)nc13)OCO2,-,-,84.0,-,-
Cc1cc(-c2c(C)[nH]n(-c3ccc(Cl)cc3)c2=O)n[nH]1,-,55,-,-,-
O=C(Oc1ccc(N(Cc2cccs2)C2=NS(=O)(=O)c3ccccc32)cc1)c1ccccc1F,-,97.3,69.0,-,-
CCN(CC)S(=O)(=O)c1ccc(Cl)c(C(=O)OC)c1,2.1,-,-,-,-
COC(=O)CC(=O)CSc1nc2c(cc1C#N)CCCCC2,-,76,62,-,-
COC(=O)c1ccccc1NC(=O)c1ccc2c(c1)C(=O)N(Cc1ccco1)C2=O,.,.,.,.,-
